Measurements published in PubChem BioAssay AID1851 (National Center for Advancing Translational Sciences (NCATS), 2009).
The campaign covered roughly 16,000 compounds. About 5,100 (32%) were called active. Roughly 25% stayed inconclusive and do not appear here. The call rests on the fitted dose curve; in most records, active means well fitted curve in the direction sought with a large enough effect; inconclusive means small, poorly fitted or top-dose-only effect, or effect the other way; inactive means no such curve, though single readings can be large or run the other way. This is one part of the list.
On the % scale 0 is the no-effect control and ±100 the full control effect.

These molecules were tested against Cytochrome P450 3A4 (Homo sapiens) (UniProt P08684) (assay: Cytochrome panel assay with activity outcomes). Conditions: recombinant CYP, pro-luciferin dealkylation, luminescence, p450-cyp3a4; series mostly up to 57.1 µM.
Sequence of Cytochrome P450 3A4 (Homo sapiens) (P08684 whole entry, looked up): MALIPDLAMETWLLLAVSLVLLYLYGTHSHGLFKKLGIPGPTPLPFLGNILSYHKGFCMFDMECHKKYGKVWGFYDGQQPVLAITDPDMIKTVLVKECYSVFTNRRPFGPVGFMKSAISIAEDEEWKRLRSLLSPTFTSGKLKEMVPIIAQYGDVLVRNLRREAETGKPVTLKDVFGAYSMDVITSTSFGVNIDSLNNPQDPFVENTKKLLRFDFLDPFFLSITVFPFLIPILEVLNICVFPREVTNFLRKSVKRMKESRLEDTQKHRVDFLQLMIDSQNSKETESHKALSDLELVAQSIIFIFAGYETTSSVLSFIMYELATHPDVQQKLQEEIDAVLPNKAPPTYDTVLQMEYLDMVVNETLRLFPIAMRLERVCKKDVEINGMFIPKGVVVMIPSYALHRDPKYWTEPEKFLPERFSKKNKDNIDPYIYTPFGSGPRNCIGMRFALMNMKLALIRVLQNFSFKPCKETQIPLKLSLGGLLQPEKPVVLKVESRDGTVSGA
For `Cc1ccccc1-c1nc(Nc2ccncc2)c2ccccc2n1`, the AC50 was 6.31 µM (active).
`Cc1c(O)c(=O)n(-c2ccccc2)n1C` was tested, and the AC50 was “inactive”.
With `CCN1CCN(C(=O)N[C@H](C(=O)N[C@@H]2C(=O)N3[C@@H]2SC(C)(C)[C@@H]3C(=O)O)c2ccccc2)C(=O)C1=O` the AC50 was “inactive”.
In the case of `CCCCCCCOC1(c2ccccc2)OC(=O)c2ccccc21` (centres undefined), the AC50 is reported as “inactive”.
`CCOC(=O)N1CCN(Cc2nc3c(c(=O)[nH]c(=O)n3C)n2Cc2ccccc2C)CC1` was tested, and the AC50 was 3.98 µM (active).
For `O=c1nc2ccccc2c2n1CC(CN1CCN(c3cccc(Cl)c3)CC1)N2` (centres undefined), the AC50 was “inactive”.
In the case of `COc1ccc(C(C(=O)Nc2ccc(F)cc2)N(C(=O)Cn2nnc3ccccc32)C2CC2)cc1` (centres undefined), the AC50 is reported as 3.55 µM (active).
In the case of `C[C@@H]1CC[C@@H]2C(=O)N3[C@@H](CC[C@@H](C)[C@@H]3c3ccc(-c4ccco4)cc3)C(=O)N2[C@H]1c1ccc(-c2ccco2)cc1`, the activity, negative = inhibition is reported as -15.7% [at 11.4 µM] (inactive).
For `CC(C)NNC(=O)c1ccncc1`, the AC50 was “inactive”.
`COc1cc(/C=C(/C#N)c2nc3ccccc3[nH]2)ccc1Oc1ncccc1[N+](=O)[O-]` was tested, and the AC50 was 1.58 µM (active).
`C[C@H]1C[C@H]2[C@H]3CCC4=CC(=O)C=C[C@@]4(C)[C@]3(F)[C@H](O)C[C@]2(C)[C@@]1(O)C(=O)COP(=O)(O)O` was tested, and the activity, negative = inhibition was 7.91% [at 11.4 µM] (inactive).
In the case of `NS(=O)(=O)c1ccc(N=Nc2c(O)c(C(=O)O)cc3ccccc23)cc1`, the activity, negative = inhibition is reported as -2.48% [at 11.4 µM] (inactive).
With `CCN1C(=O)[C@H]2[C@H]3[C@H](O)[C@H](O)C/C(=N/OCC[C@H]4C=C[C@H](OC(C)=O)[C@@H](COC(C)=O)O4)[C@@H]3CC[C@@H]2C1=O` the activity, negative = inhibition was -18.6% [at 11.4 µM] (inactive).
In the case of `CN1CCN(C(=O)c2ccc3c(=O)n4c(nc3c2)CCCCC4)CC1`, the AC50 is reported as “inactive”.
For `CCCS(=O)(=O)N1CCCC(C(=O)NCCN2CCC(Cc3ccccc3)CC2)C1` (centres undefined), the AC50 was “inactive”.
`COC(=O)[C@@]1(Cc2ccc(F)cc2)[C@H]2c3cc(C(=O)N(C)C)n(Cc4ccc(C(F)(F)F)nc4)c3C[C@H]2CN1C(=O)c1ccccc1` was tested, and the AC50 was 1.26 µM (active).
`O=C(O)Cc1ccc2ocnc2c1` was tested, and the AC50 was “inactive”.
For `COc1ccc(CNc2ccnc(-c3ccc(N(C)C)cc3)n2)c(OC)c1`, the AC50 was 12.6 µM (active).
For `CCCC(CCC)C(=O)NNc1cc(=O)c2c(=O)n(C)c(=O)n(C)c2[nH]1`, the AC50 was “inactive”.
In the case of `COc1ccc(CNCCC(c2ccc(OC(C)C)cc2)C(C)C)cc1OC` (centres undefined), the AC50 is reported as 1.41 µM (active).
In the case of `Nc1nc(SCc2ccccc2Cl)cc(C(=O)O)n1`, the activity, negative = inhibition is reported as -1.56% [at 11.4 µM] (inactive).
In the case of `NS(=O)(=O)c1ccc(NC(=O)Nc2cccc3ccccc23)cc1`, the activity, negative = inhibition is reported as -6.44% [at 11.4 µM] (inactive).
In the case of `Cc1ccc(C(=O)C(OC(=O)COc2ccccc2C)c2ccccc2)cc1` (centres undefined), the AC50 is reported as 10 µM (active).
`CC(C)(CO)[C@H](O)C(=O)NCCCO` was tested, and the activity, negative = inhibition was -2.39% [at 25.6 µM] (inactive).
`CS(=O)(=O)Nc1cccc(-c2nc(Nc3ccc(F)cc3)c3ccccc3n2)c1` was tested, and the AC50 was 6.31 µM (active).
For `CN1CCN(c2ncncc2-c2ccoc2)CC1`, the AC50 was 7.94 µM (active).
`CC(C)(CS)C(=O)N1CCC[C@H]1C(=O)O` was tested, and the AC50 was “inactive”.
In the case of `COc1cccc(/C(O)=C2/C(=O)C(=O)N(Cc3cccnc3)C2c2ccco2)c1` (centres undefined), the AC50 is reported as 14.1 µM (active).
With `CCOc1nc(N=C(N)N)nc2c(C)cccc12` the AC50 was “inactive”.
With `O=C(Nc1cccnc1)c1ccc(COc2cc(Cl)ccc2Cl)o1` the AC50 was 4.47 µM (active).
With `O=C(O)c1cccc2cccc(-c3cccc4cccc(C(=O)O)c34)c12` the activity, negative = inhibition was -5.55% [at 11.4 µM] (inactive).
For `CNc1cc(N2CCCCCC2)ccc1[N+](=O)[O-]`, the activity, negative = inhibition was -20.1% [at 2.29 µM] (inactive).
`CN(C)c1ccc(-c2cncnc2NCc2ccccc2)cc1` was tested, and the AC50 was 0.0316 µM (active).
`CCCNC(=O)OC[C@H]1O[C@@H](CCO/N=C2/[C@H]3O[C@@H]3[C@@H](O)[C@H]3[C@H]2CCn2c(=O)n(-c4ccccc4)c(=O)n23)C=C[C@@H]1Oc1ccc(OC)cc1` was tested, and the AC50 was 3.16 µM (active).
With `Cn1cccc1C(=O)C(=O)Nc1cccc(Cl)c1Cl` the AC50 was “inactive”.
With `CCc1c(O)c2c(c(O)c1C(C)=O)C(=O)c1c(cc(O)c(C(=O)O)c1C(=O)O)C2=O` the activity, negative = inhibition was 2.06% [at 11.4 µM] (inactive).
For `CCN(CC)c1nc2ccccc2[nH]1`, the AC50 was “inactive”.
For `Cc1ccc2nc(SCC(=O)c3ccc4c(c3)OCO4)[nH]c2c1`, the AC50 was 2.24 µM (active).
With `N#CCCn1c(=O)c(-c2ccc(F)cc2)nc2cnc(OCc3ccccc3)nc21` the AC50 was 15.8 µM (active).
With `COC(=O)C/C=C\[C@@H](C)[C@@H](/C=N\O[C@@H](C)c1cc(-c2c(C)cc(C)cc2C)no1)NS(=O)(=O)c1ccc(C)cc1` the AC50 was 3.16 µM (active).
With `Cc1cc(Cl)ccc1OCC(=O)N/N=C1\CCCc2ccccc21` the AC50 was 12.6 µM (active).
In the case of `CCCn1cnc2c(SCC(=O)O)nc(N)nc21`, the activity, negative = inhibition is reported as -4.33% [at 11.4 µM] (inactive).
In the case of `O=S(=O)(c1ccccc1)N1CCC2(CCN(Cc3ccncc3)CC2)CC1`, the AC50 is reported as 3.98 µM (active).
For `C/C(=N\NC(=O)CC1N=C(Cc2ccccc2)NNC1=O)c1ccc(Cl)cc1Cl` (centres undefined), the AC50 was 1.26 µM (active).
For `CCOc1ccc2[nH]c(=O)c(CN(CCc3ccccc3)C(=O)N3CCCC3)cc2c1`, the AC50 was 3.55 µM (active).
For `Cc1nn(C)c(C(=O)NNC(=S)Nc2ccc(Cl)cc2)c1[N+](=O)[O-]`, the activity, negative = inhibition was -8.67% [at 2.29 µM] (inactive).
With `CCC(=O)Nc1ccccc1C(=O)OCC(=O)c1cccc2ccccc12` the AC50 was 11.2 µM (active).
With `N#Cc1ccccc1Sc1ccccc1N` the AC50 was 17.8 µM (active).
`O=S(=O)(c1ccc(F)cc1)n1ccc(-c2cnc(-c3ccccc3)s2)n1` was tested, and the AC50 was 11.2 µM (active).
With `O=C(NCC(c1cccs1)N1CCOCC1)c1ccco1` (centres undefined) the AC50 was “inactive”.
In the case of `C=CCn1c(SC(C)C(=O)NCc2ccc3c(c2)OCO3)nc2scc(-c3ccccc3)c2c1=O` (centres undefined), the AC50 is reported as 0.562 µM (active).
With `Cc1cccc(NC(=O)CSc2nc3nc(C)cc(C)c3c(=O)[nH]2)c1` the AC50 was 3.55 µM (active).
In the case of `CCn1c(SCC(=O)c2ccc(OC)cc2)nnc1C1CC1`, the AC50 is reported as 22.4 µM (active).
For `CC(C)(Sc1ccc(CCN(CCCCC2CCCCC2)C(=O)NC2CCCCC2)cc1)C(=O)O`, the AC50 was 3.98 µM (active).
In the case of `CCN1C(=O)[C@H]2[C@H]3[C@H](O)[C@H](O)C/C(=N/O[C@@H](C)c4cc(-c5c(C)cc(C)cc5C)no4)[C@@H]3CC[C@@H]2C1=O`, the AC50 is reported as 3.98 µM (active).
For `FC(F)(F)c1ccccc1-c1nc(NCc2cccnc2)c2ccccc2n1`, the AC50 was 2 µM (active).
In the case of `CCCc1nnc(NC(=O)CCC(=O)NCc2ccccc2OC)s1`, the activity, negative = inhibition is reported as 2.33% [at 2.29 µM] (inactive).
For `COC(=O)C[C@@H]1O[C@H]1[C@H](C)[C@@H](OC)C(C)C`, the AC50 was 3.98 µM (active).
For `Cc1ccc(NC(=O)CC2CS(=O)(=O)CC2CC(=O)Nc2ccc(C)c(C)c2)cc1C` (centres undefined), the AC50 was 3.98 µM (active).
In the case of `c1ccc2c3c([nH]c2c1)[C@@H]1[C@H]2CC[C@H]([C@H]4CCCN[C@H]42)N1CC3`, the AC50 is reported as “inactive”.
`C[n+]1ccc(/C=C/c2ccc(Br)cc2)cc1` was tested, and the AC50 was “inactive”.
In the case of `COc1ccc(N2CCN(Cc3nc4c(c(=O)n(C)c(=O)n4C)n3CC(C)=O)CC2)cc1`, the AC50 is reported as “inactive”.
For `CCOC(=O)NNc1nncc2ccccc12`, the AC50 was “inactive”.
For `O=C(NCCN1CCOCC1)c1nn2c(c1Cl)NC(c1ccccc1)CC2C(F)(F)F` (centres undefined), the AC50 was 7.08 µM (active).
